Source: PubChem
Sampled rows, rich in hits. Any-hit rate of the full collection: about 21%.
CHX counter: affects cycloheximide protein synthesis inhibition readout, counter-screen; cell reporter, cycloheximide protein synthesis inhibition counterscreen; max response, %; hit rate 12% among 300,000; AID 2314; in the data active = max response mostly above about 13%, no sharp cut-off; inactive = mostly below about 14%; also: read at 38.3 µM for the half of the compounds with a filed dose; 0% is about no effect
Shiga inhibitor: Shiga toxin inhibition; Vero cells, Shiga toxin protein synthesis inhibition reporter; inhibition, % at 38.7 µM; hit rate 9.2% among 290,000; in the data active = inhibition mostly above about 28%, no sharp cut-off; inactive = mostly below about 43%; also: 0% is about no effect
Pf growth 96h: P. falciparum growth inhibition at 96 hours | P. falciparum luciferase reporter growth, 96 h | Potency, µM (doses to about 28.7 µM), for inactives: top-dose activity change, negative = inhibition, hits mostly inhibitors | hit rate 6.9% among 320,000; also: potency is read from the fitted curve at half-maximal effect; % is scaled to controls: 0 for no effect and ±100 for the full control effect
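Readout is luminescence from an integrated firefly luciferase in P. falciparum. Red cells, 2% hematocrit and 0.05% parasitemia final, were cultured with compound through two parasite generations (96 hours) at 37 C, 5% CO2.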
Pf growth 48h: inhibits P. falciparum growth in the first generation, 48 h. P. falciparum luciferase growth in erythrocytes, 48 h. Potency, µM (doses to about 28.7 µM), inactives show top-dose activity change, negative = inhibition, usual class: inhibitors. hit rate 5.9% among 310,000. AID 504832; also: potency is read from the fitted curve at half-maximal effect; % is scaled to controls: 0 for no effect and ±100 for the full control effect
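Growth was read as firefly luciferase luminescence after a 48 h, 37 C, 5% CO2 exposure of compounds to reporter-bearing P. falciparum cultures (0.1% parasitemia, 2% hematocrit final) in Albumax-supplemented RPMI 1640.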
Active calls of the source: *; ? = inconclusive; · = no result given; [ ] = dose if it differs, or a comment. Unless noted, calls follow the shape of the dose curve; as a rule, active = well fitted inhibition curve with a large enough effect; inconclusive = small, poorly fitted or top-dose-only effect, or another doubt; inactive = no such curve, though single readings can be large or run the other way.

SMILES	CHX counter	Shiga inhibitor	Pf growth 96h	Pf growth 48h
CN(C)S(=O)(=O)c1ccc(N2CCCC2)c(C(=O)Nc2nc(-c3ccc(F)c(F)c3)cs2)c1	28*	32	10µM*	?
CCC(=O)NC(c1cc(Cl)c2ccccc2c1O)C1CC1 (stereo not given)	·	·	?	-12%
CCc1ccc(NC(=O)CN2CCCN(S(=O)(=O)c3ccc(F)cc3)CC2)cc1	-3	1	34%	-19%
Cc1ccnc(NS(=O)(=O)c2ccc(NC(=O)c3ccc4c(c3)OCCO4)cc2)n1	6	-3	17%	18%
O=C(NN1CCOCC1)c1cc(-c2ccc(Br)cc2)nc2ccccc12	-3	13	35%	11%
Cc1nc2ccccc2c(=O)n1Cc1ccco1	0	-9	-29%	16%
CC(CC(=O)Nc1ccc(S(=O)(=O)N2CCOCC2)cc1)c1ccccc1 (stereo not given)	-3	2	9%	3.3µM*
CCN1C(=NCC2CC2)N[C@@H](c2cccc(C(F)(F)F)c2)C(C(=O)OC)=C1C	-2	3	12µM*	?
CC(C)(C)c1cc(NC(=O)Nc2ccccc2)no1	33*	70*	104%	49%
O=C(N/N=C/c1cccnc1)c1cc(-c2ccccc2Cl)nc2ccccc12	-2	-17	?	-5%
COC(=O)c1[nH]c(C)c(/C(O)=C2\C(=O)C(=O)N(CCN3CCOCC3)C2c2ccco2)c1C (stereo not given)	1	15	11%	4%
COc1ccc(N2CCN(C(=O)CNC(=O)c3nn(-c4ccc(OC)cc4)c(=O)c4ccccc34)CC2)cc1	-3	-2	15µM*	0%
CCOC(=O)C1(C)C=C(Nc2ccc(O)cc2)C(=O)N1c1ccc(O)cc1 (stereo not given)	0	14	10µM*	12µM*
COc1cc(C)c(NC(=O)COc2ccc3c(c2)OCO3)cc1C	20*	49*	2%	35%
CC(=O)c1sc(NC(=O)c2ccc(Br)o2)nc1C	38*	34*	?	129%
Cc1ccc2ncnc(Nc3ccccc3)c2c1	14	4	5%	-12%
COc1ccc(C2CCCN2C(=S)Nc2ccccc2C)cc1OC (stereo not given)	3	0	?	9.3µM*
O=C(NCCc1cccs1)C1CC(c2cccc(F)c2)=NO1 (stereo not given)	5	5	1.7µM*	?
COc1ccc(Nc2ncnc3ccc(Br)cc23)cc1OC	-5	2	34%	?
Cc1cccc(NC(=O)CSc2nc(NS(=O)(=O)c3ccccc3)cc(=O)[nH]2)c1	1	-5	10µM*	0%
Cc1cc(=O)oc2cc(NC(=O)c3ccccc3C(=O)O)ccc12	22*	65	59%	0%
Cc1ccc(S(=O)(=O)NC(=O)Nc2cc(C(C)(C)C)on2)cc1	-1	-10	10%	9%
COc1ccc(NS(=O)(=O)c2cc(NC(=O)c3ccco3)ccc2N2CCCC2)cc1	2	12	?	?
CC(C)(C)c1ccc(OCc2nc(-c3ccccn3)no2)c(Br)c1	84*	96*	1%	21%
COc1cc(O)cc2occ(-c3ccc(O)cc3)c(=O)c12	13*	12	?	107%
SMILES	CHX counter	Shiga inhibitor	Pf growth 96h	Pf growth 48h
COc1ccc2c(c1)O[C@@H](c1ccc3c(c1)OCO3)[C@H](OC(=O)Nc1cc(OC)c(OC)c(OC)c1)C2=O	15*	36*	?	13µM*
O=C(Nc1ccon1)c1cc2c(s1)CCCCCC2	30*	64*	·	3.7µM*
Cc1ccc2[nH]c(=O)c(CN(Cc3ccccc3)C(=S)NCCCN(C)C)cc2c1	26*	48*	?	29%
COc1ccc(N(C(=O)c2ccc(F)cc2)C2=CC3CCC(C2)N3C)cc1 (stereo not given)	0	-20	·	-3%
O=C(CCCc1ccccc1)c1ccccc1	46*	97*	268%	194%
Cc1ccc(C)c(S(=O)(=O)NCc2ccc(C(=O)N3CCCCC3C)cc2)c1 (stereo not given)	-7	-10	4.1µM*	·
CN(Cc1ccccc1)C(=O)c1[nH]cnc1C(=O)Nc1nccs1	·	·	?	15%
O=C(N=Nc1c(O)[nH]c2ccc(Cl)cc12)c1cc(-c2cccs2)nc2ccccc12	-3	11	-15%	41%
O=C(Nc1ccncc1)c1ccccc1F	24	-8	12%[5.75 µM]	12%
Cc1cc(OCC(=O)NCc2nc(-c3ccccc3)no2)c(C)cc1Br	-4	-11	80%	-3%
CC(C)(C)c1ccc(C(CC(=O)O)NC(=O)C23CC4CC(CC(C4)C2)C3)cc1 (stereo not given)	-3	-5	7%	-11%
Cc1ccc(C)c(NC(=S)NNC(=O)c2ccc(Br)o2)c1	16*	70*	5%	-8%
CC(=O)Nc1ccc(S(=O)(=O)Nc2ccc(S(=O)(=O)Nc3nccs3)cc2)cc1	-6	1	-3%	2%
CCC(C)(O)c1[nH]c2ccc(C#N)cc2c1C (stereo not given)	-3	-3	-42%	56%
COc1ccc(N(CC(=O)N2CCOCC2)S(C)(=O)=O)cc1Cl	-2	-3	12µM*	-14%
Cc1ccc(C(=O)O)c(C(=O)Nc2nc(C)cs2)c1	-3	-8	?	?
COC(=O)COc1ccc(NS(=O)(=O)c2cccc([N+](=O)[O-])c2)cc1	-2	-3	44%	10%
N#C/C(=C/c1ccccc1)c1nn(CCO)c(N)c1C#N	27*	27*	-1%	16%
CC(=NCCc1c(C)[nH]c2ccc(OC(F)(F)F)cc12)C1=C(O)CC(c2ccccc2)CC1=O (stereo not given)	-11	-10	93%	?
O=C1NCC(c2ccccc2)C1C(=O)N/N=C/c1ccc(Cl)s1 (stereo not given)	2	-1	7.4µM*	-29%
COc1cccc(NC(=O)CN(C)C(=O)/C=C/c2ccc3ccccc3n2)c1	·	·	?	12µM*
CCCc1nnc(SCC(=O)N2CCCCC2C)n1CCOC (stereo not given)	-3	6	?	10%
O=C(NC1CCCCC1)C1CCN(C(=O)c2ccc(Cl)cc2)CC1	-3	48	13%	-8%
O=C(O)/C=C/c1cccc(NC(=O)c2ccccc2)c1	0	42	54%	-7%
O=C(OC1CCCCC1)c1cc2ccccc2oc1=O	43*	79*	31%	21%
CCCCCCCCC(=O)N/N=C/c1ccccn1	-3	-7	54%	?
O=C(COc1ccccc1-c1ccccc1)NNC(=O)NC1CCCCC1	1	-16	-7%	?
CCc1ccc(C(=O)Nc2nc3ccccc3[nH]2)cc1	-10	-12	-29%	-60%
